What all share (assay): PBM binding z-score (relative to random genomic background probes); higher = stronger binding; sequences stand for … in GC…GCGATTGACAGCGTAGAATGAAGG
Test [1] relates to PPARg:RXRa DBDmut IVT, anti-RXR (DBD mutation: RXRa K156A/R161A, NR concentration 270 nM, RXRa partner concentration 90 nM). The gist of the method:
(§1)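 Random background probes are the reference for binding z-scores. These scores derive from regression-normalized fluorescence on custom Agilent 4×180K protein-binding microarrays incubated 1 h with ligand-free nuclear receptor dimers. Binding was detected with antibodies against each partner (one per run).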

The subject of test [2] is PPARg:RXRa IVT, anti-PPARg (NR concentration 270 nM, RXRa partner concentration 90 nM). In a few lines: as §1
Test [3] has as its system PPARg DBDmut:RXRa IVT, anti-PPARg (DBD mutation: PPARg1 K132A/R137A, NR concentration 270 nM, RXRa partner concentration 90 nM). The gist of the method: as §1
For test [4], the system named is PPARg DBDmut IVT, anti-PPARg (DBD mutation: PPARg1 K132A/R137A, NR concentration 270 nM). The gist of the method:
as §1

In test [5] the test system is PPARg homodimer (NR concentration 180 nM). In a few lines: as §1
In test [6] the test system is PXR:RXRa (NR concentration 270 nM, RXRa partner concentration 90 nM). The gist of the method:
as §1

The test system of test [7] is PXR homodimer (NR concentration 270 nM). In a few lines: as §1
Test [8] concerns RARa:RXR (NR concentration 270 nM, RXRa partner concentration 90 nM). The gist of the method: as §1
The test system of test [9] is RARa homodimer (NR concentration 270 nM). In a few lines: as §1
In test [10] the test system is RARb:RXRa (NR concentration 270 nM, RXRa partner concentration 90 nM). The gist of the method:
as §1

The subject of test [11] is RARb homodimer (NR concentration 270 nM). The gist of the method: as §1
For test [12], the system named is RARg:RXRa (NR concentration 270 nM, RXRa partner concentration 90 nM). In a few lines: as §1
Test [13] deals with RARg homodimer (NR concentration 270 nM). In a few lines: as §1
The test system of test [14] is RXRa DBDmut IVT, anti-RXR (DBD mutation: RXRa K156A/R161A, NR concentration 90 nM). In a few lines:
as §1

The subject of test [15] is RXRa homodimer (NR concentration 180 nM). In a few lines:
as §1

Test [16] deals with THRa:RXRa (NR concentration 90 nM, RXRa partner concentration 90 nM). The gist of the method: as §1
Test [17] relates to THRa homodimer (NR concentration 90 nM). The gist of the method:
as §1

Test [18] deals with VDR homodimer (NR concentration 270 nM). The gist of the method:
as §1

Take TCAGACAGGTGAAGGTGACTCAGGTACGCAGTCG: the PBM binding z-score amounted to 2.42 in [1]; 1.7 in test [2]; 0.953 in test [3]; 0.0936 in test [4]; 0.74 in test [5]; 0.711 in test [6]. Moreover, the PBM binding z-score in test [7] is 0.325; in [8] it was 0.812; in test [9] it was -0.0576; in test [10] it was 1.62; in test [11] it was 1.6; in [12], 0.814. Besides, the PBM binding z-score in [13] came out at 0.949; in [14] it was 0.889; in test [15], 0.995; in [16], 1.66; in test [17] it was 0.461; in test [18], 0.358.
As for ATAAGTAGGTTACATCCGGGTCATTCAGGCTATG, the PBM binding z-score in [1] was found to be 7.68; in [2], 7.66; in [3], 4.25; in test [4], 3.55; in test [5] it was 2.34; in [6], 3.51. Besides, the PBM binding z-score in test [7] turned out to be 2.42; in test [8], 3.58; in test [9] it was 1.79; in [10] it was 2.26; in test [11] it was 2.83; in [12], 3.41. Also, the PBM binding z-score in test [13] was determined as 2.17; in test [14] it was 1.37; in test [15], 3.12; in [16], 3.72; in test [17] it was 2.7; in [18], 3.19.
Regarding CGAGCTAGGTCATTGACAGGACAGTGAATAGTAA, the PBM binding z-score in [1] was 3.51; in [2], 2.78; in test [3], 0.0808; in test [4], -0.146; in test [5] it was 0.918; in [6] it was 1.54. The PBM binding z-score in test [7] is 0.31; in test [8] it was 2.18; in test [9], -0.128; in test [10] it was 3.66; in test [11], 2.77; in [12], 4.67. The PBM binding z-score in test [13] stood at 4.49; in test [14], 2.43; in [15], 2.37; in [16], 2.7; in test [17], 0.527; in [18] it was 1.23.
TCATATAGGTAAAACGTGAAAGTCGGTGTGGTAA: the PBM binding z-score in test [1] was 6.04; in [2] it was 2.88; in [3] it was 0.79; in [4], 1.01; in [5], 1.25; in test [6] it was 0.221. For the same sequence, the PBM binding z-score was 0.241 in test [7]; 0.571 in test [8]; 1.24 in test [9]; 0.406 in test [10]; -0.166 in test [11]; 0.237 in [12]. The PBM binding z-score is -0.0627 in [13]; 1.62 in test [14]; 0.564 in [15]; 0.025 in test [16]; -0.0697 in [17]; 0.126 in test [18].
For GCAGACAGGTGAAACGCAGGTCACTCAGGGTGGC, the PBM binding z-score in [1] was 0.839; in [2], 1.6; in test [3] it was -0.584; in test [4], -0.0986; in [5], 1.32; in test [6] it was 2.65. Also, the PBM binding z-score in test [7] was -0.357; in test [8], 3.45; in [9], -0.516; in [10] it was 2.44; in test [11], 3.35; in test [12], 5.21. In addition, the PBM binding z-score in test [13] was 2.47; in test [14], -0.32; in test [15], 2.43; in test [16], 3.6; in test [17], 0.663; in [18], 0.199.
On to TTACCAAGGTGAATGGTCGTTGATGCACGCCTTG, for which the PBM binding z-score in [1] came out at 2.03; in test [2] it was 2.67; in [3], 0.334; in [4], 0.253; in test [5], 0.0353; in [6] it was 0.0282. Also, the PBM binding z-score in [7] is -0.612; in [8] it was 0.364; in test [9], 0.953; in [10], 1.46; in [11], 0.707; in test [12], 0.538. Also, the PBM binding z-score in test [13] was 0.576; in [14], -0.0991; in test [15] it was 0.73; in [16] it was 1.47; in test [17], 0.775; in [18], 0.132.
As for TCTGCTAGGACAACGATGGTCAGCTAATCTGCTA, the PBM binding z-score in test [1] is 0.636; in test [2] it was -0.317; in test [3], -0.808; in [4], -0.587; in [5], -1.47; in test [6], -0.66. Moreover, the PBM binding z-score in test [7] was -1.33; in test [8], -0.497; in [9], -0.832; in test [10] it was 0.175; in [11], -0.669; in test [12] it was -0.181. Besides, the PBM binding z-score in [13] was 0.34; in [14] it was 0.112; in test [15] it was -0.495; in [16], 0.316; in test [17], -0.704; in test [18] it was -0.943.
With ATCTCTAGGTAAGACTCAGTTCAGTCAAGAACGC, the PBM binding z-score stood at 1.92 in test [1]; 1.14 in [2]; 0.571 in test [3]; 0.277 in [4]; 1.18 in test [5]; 1.32 in [6]. For the same sequence, the PBM binding z-score was 1.41 in test [7]; 0.474 in test [8]; 1.34 in test [9]; 0.511 in [10]; 0.982 in test [11]; 0.387 in [12]. Further, the PBM binding z-score in test [13] was 0.453; in [14], 0.696; in test [15] it was 0.195; in [16], 1.18; in test [17] it was 0.902; in [18] it was 1.48.

The values above are taken from the supplement of paper PMC6555819.
